Only some compounds are listed: those with a hit (about 9.2% of all), similar ones and a draw of the others.
Rab9 promoter act – qHTS Assay for Rab9 Promoter Activators | actives 2.8% (n = 320,000) | AID 485297, 2010 | Potency, µM (doses to about 9.22 µM), without a hit: at the highest dose activation, negative = inhibition, hits mostly activators | Huh7 Rab9 promoter-luciferase reporter, luminescence, 24 h; further: % of control where 0% means no effect; nearly all actives have a fitted effect of over 60% in size
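Cells were plated at 1500 per well in reduced-serum medium with 10% FBS and left 2 h. Compound in DMSO was then added for 24 h at 37 °C. Reporter signal was read by luminescence after 10 min with luciferase detection reagent.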
ELG1 genotox – qHTS screen for small molecules that induce genotoxicity in human embryonic kidney (HEK293T) cells expressing luciferase-tagged ELG1. HEK293T ELG1-luciferase reporter, luminescence, 16 h. Potency, µM (series often up to 46 µM), for inactives: top-dose activity change, positive = activation, hits mostly activators. actives 1.3% (n = 330,000); further: % of control where 0% means no effect; nearly all actives have a fitted effect of over 60% in size
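Genotoxic stress is detected as increased luminescence from luciferase-tagged ELG1 in HEK293T cells, measured with ONE-Glo after a 16 hr treatment at 37 °C.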
FLuc counter – qHTS profiling assay for firefly luciferase inhibitor/activator using purifed enzyme and Km concentrations of substrates (counterscreen for miR-21 project); Luciferin 4-monooxygenase (Photinus pyralis), P08659; purified FLuc, Km substrates, luminescence inhibition; Potency, µM (series often up to 57.5 µM), without a hit: at the top dose activity change, negative = inhibition, hits mostly inhibitors; actives 6.9% (n = 360,000); AID 588342, 2011;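 further: plate controls were vehicle for no effect and reference inhibitor for full effect; nearly all actives have a fitted effect of over 55% in size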
Target sequence (P08659 whole entry, looked up): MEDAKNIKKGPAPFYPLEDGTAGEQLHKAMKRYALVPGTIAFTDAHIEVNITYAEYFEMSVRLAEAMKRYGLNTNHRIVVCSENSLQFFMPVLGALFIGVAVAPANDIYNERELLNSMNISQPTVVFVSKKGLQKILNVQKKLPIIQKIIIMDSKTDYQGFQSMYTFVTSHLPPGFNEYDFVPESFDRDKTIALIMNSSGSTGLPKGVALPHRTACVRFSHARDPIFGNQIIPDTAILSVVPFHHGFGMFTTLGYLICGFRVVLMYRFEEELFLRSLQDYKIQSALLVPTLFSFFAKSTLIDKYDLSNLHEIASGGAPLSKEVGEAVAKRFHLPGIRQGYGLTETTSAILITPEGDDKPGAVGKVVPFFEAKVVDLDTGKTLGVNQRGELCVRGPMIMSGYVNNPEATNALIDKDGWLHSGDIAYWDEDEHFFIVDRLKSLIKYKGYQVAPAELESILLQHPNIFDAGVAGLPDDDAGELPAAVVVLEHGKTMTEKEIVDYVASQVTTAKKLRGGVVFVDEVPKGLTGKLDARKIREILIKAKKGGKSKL
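Biochemical qHTS of compounds, final roughly 60 µM downward over six points, against 10 nM purified firefly luciferase using Km concentrations of substrates (10 uM D-luciferin, 10 uM ATP) in Tris acetate pH 7.5 buffer; luminescence output.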
SMN2 splice up – qHTS Assay for Enhancers of SMN2 Splice Variant Expression; HEK293 SMN2-luciferase splicing reporter, luminescence, 30-36 h; Potency, µM (top dose mostly 46.1 µM), for the others: at the highest dose activity change, positive = activation, actives largely listed as activators; AID 1458, 2008; actives 2.8% (n = 210,000); further: % of control where 0% means no effect; nearly all actives have a fitted effect of over 55% in size
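qHTS luciferase splicing reporter: luminescence rises when SMN2 exon 7 is included in transfected HEK293 cells. Compound exposure lasted 30-36 h at 37C, with 4.5 mM final sodium butyrate as control, followed by a ONE-Glo read.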
NPC1 promoter act – qHTS Assay for NPC1 Promoter Activators; Huh7 NPC1 promoter luciferase reporter, 24 h; actives 2.4% (n = 320,000); Potency, µM (top dose mostly 9.22 µM), without a hit: at the top dose activation, actives largely listed as activators; further: % of control where 0% means no effect; nearly all actives have a fitted effect of over 60% in size
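Huh7 reporter cells (NPC1 promoter driving luciferase) are dosed with compound for 24 h at 37 °C, 5% CO2; luciferase detection reagent is then added and luminescence measured after 10 min at ambient temperature.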
ELG1 DNA repair – qHTS screen for small molecules that inhibit ELG1-dependent DNA repair in human embryonic kidney (HEK293T) cells expressing luciferase-tagged ELG1; HEK293T ELG1-luciferase reporter, luminescence, 16 h; DNA damage induced by 5-fluorouridine; Potency, µM (series often up to 46.1 µM), inactives show top-dose activity change, negative = inhibition, hits mostly inhibitors; actives 2.3% (n = 330,000); further: on the % scale 0 is the no-effect control and ±100 the full control effect; nearly all actives have a fitted effect of over 55% in size
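Step one: seed 2,000 cells per well. Step two: pin-transfer compound or DMSO alongside 5-fluorouridine. Step three: incubate 16 hr, 37 °C, 5% CO2. Step four: add ONE-Glo, wait 30 min, read luminescence.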
An asterisk follows results filed as active; ? = inconclusive; . = not tested or not shown; [ ] = dose if it differs, or a comment. The call rests on the fitted dose curve; in most records, active means well fitted curve in the direction sought with a large enough effect; inconclusive means small, poorly fitted or top-dose-only effect, or another doubt; inactive means no such curve, though single readings can be large; an effect the other way counts as inactive or inconclusive. Potency means the concentration at half of the fitted maximal effect.

SMILES | Rab9 promoter act | ELG1 genotox | FLuc counter | SMN2 splice up | NPC1 promoter act | ELG1 DNA repair
Cc1ccc(C(=O)N2CCCC(CCC(=O)N3CCN(c4ccccn4)CC3)C2)cn1 (stereo not given) | -3% | -5% | -1% | . | 2% | 2%
c1ccc(-c2ccc(-c3ccc(C4=NCCN4)cc3)o2)cc1 | . | . | . | 22%[9.22 µM] | . | .
CCOC(=O)Cc1csc(NC(=O)/C=C/c2ccc(Br)o2)n1 | 0% | -8% | 6.7µM* | . | 1% | ?
O=C(Nc1ccc(O)c(-c2nc3ccccc3s2)c1)c1cccs1 | -1% | 3% | ? | 15% | 8% | ?
Cc1ccc(O)c(NC2=C(Cl)C(=O)N(Cc3ccccc3)C2=O)c1 | -7% | 0% | 21µM* | 3% | -1% | 7%
CCCn1c(N)c(C(=O)NS(=O)(=O)c2ccc(C)cc2)c(=O)n(C)c1=O | -7% | -16% | 2% | -45% | -13% | 10µM*
CC(=O)N1CCN(c2csc3ccc(Br)cc3c2=O)CC1 | . | . | 15µM* | . | . | .
CCCN1C(=O)/C(=C2\SC(N3CCCCC3)=NC2=O)c2ccccc21 | 2.8µM* | 10% | 2.1µM* | 19% | 1.3µM* | ?
CN(C)CC(C(=O)c1ccccc1)c1ccccc1 (stereo not given) | -23% | -40% | -16% | -94% | -10% | 16µM*
O=C(/C=C/c1cccs1)c1ccc(Br)cc1 | 5% | 8% | 4.8µM* | 2% | -4% | ?
COc1ccc(C(=O)CSc2nnn(-c3cccc(NC(C)=O)c3)n2)cc1 | ? | 5% | 17µM* | . | ? | ?
CCc1ncc(/C=C2\C(=O)Nc3ccccc32)[nH]1 | ? | 6% | 13µM* | . | ? | ?
O=c1nc(Nc2ccc(OCc3ccccc3)cc2)sc2ncccc12 | 13% | -3% | -2% | 3.5µM* | -2% | ?
O=C(CCS(=O)(=O)c1ccc(Cl)cc1)Nc1nc(-c2cccnc2)cs1 | ? | . | 5% | . | 16% | ?
CN(C)c1ccc(NC(=O)c2ccc([N+](=O)[O-])cc2Cl)cc1 | 3.2µM* | ? | 4.3µM* | 10µM* | 2.5µM* | ?
CCOC(=O)C1CCC(CN(Cc2c(Cl)cccc2Cl)S(=O)(=O)c2ccc(F)c(C)c2)CC1 (stereo not given) | . | . | -1% | . | . | .
COc1ccc(-c2nc3cc(C(C)C)ccc3o2)cc1NC(=O)c1ccccc1[N+](=O)[O-] | . | . | 2.7µM* | -1% | . | .
CCc1cc(=O)oc2cc(C)cc(OCC(=O)NCCc3c[nH]c4ccccc34)c12 | -3% | -2% | 2% | . | 1% | 5.8µM*
COc1ccc(Cl)cc1NC(=O)Cn1nc(Cc2ccncc2)c2ccccc2c1=O | . | . | 7% | -10% | . | .
Cc1cc2nc([C@H](C)C(=O)c3ccc(Cl)cc3)c(=O)[nH]c2cc1C | . | . | . | 3.5µM* | . | .
Cn1cc(C(=O)c2ccc(Cl)cc2Cl)cc1C(=O)N/N=C(\N)COc1ccc(Cl)cc1Cl | -6% | -26% | 3% | -9% | -6% | 23µM*
O=C(Nc1cccc(NC(=O)c2ccc(-c3ccc(Br)cc3)o2)c1)c1ccco1 | 19% | -7% | 2.7µM* | 17% | 19% | 9.2µM*
CC(=O)c1cnc2c(-c3ccc(Cl)cc3)cnn2c1C | ? | ? | ? | 13µM* | 22% | ?
COC(=O)c1ccc2c(=O)n(CCCCCC(=O)N3CCN(c4cc(Cl)ccc4C)CC3)c(=O)[nH]c2c1 | . | . | -11% | . | . | .
CNC(=S)N/N=C/c1c(C(=O)OC)cnn1-c1ccc(F)cc1F | -5% | -6% | 1% | . | 1% | ?
SMILES | Rab9 promoter act | ELG1 genotox | FLuc counter | SMN2 splice up | NPC1 promoter act | ELG1 DNA repair
O=C(Nc1ccc2c(c1)OCO2)c1ccc(Br)s1 | 1.6µM* | 1.8µM* | 3.4µM* | 13µM* | 1.8µM* | ?
O=C(CSc1nnc(-c2ccccc2Cl)o1)N1CCCCC1 | ? | 4.6µM* | 15µM* | 16µM* | ? | ?
Cc1cc(N2CCN(C)CC2)nc2ccc(NC(=O)c3ccc(C(C)(C)C)cc3)cc12 | . | . | ? | -97% | . | .
CC(=O)N(/N=C1/C(=O)Nc2ccccc21)c1ccccc1 | ? | 11% | -17% | . | ? | ?
Nc1ccc(S(=O)(=O)NNC(=O)C(=O)NNc2ccccc2)cc1 | -6% | 11% | 1% | -40% | 0% | 17%
Cc1onc(-c2ccccc2Cl)c1C(=O)NCc1ccccc1F | 1% | 2% | 1% | . | 5% | -4%
C/C(=N\NS(=O)(=O)c1ccccc1)c1cccc(NC(=O)c2cccc(Cl)c2)c1 | -3% | -3% | 24µM* | -1% | 2% | -12%
CCOC(=O)c1[nH]c2c(c1Cc1ccccc1)C(=O)CC(c1ccc(C(C)(C)C)cc1)C2 (stereo not given) | . | . | 0% | -13% | . | .
Cn1cccc1C(=O)OCc1cc(Cl)cc2c1OCOC2 | ? | ? | 13µM* | 7% | ? | ?
O=C1CCSC2(C(=O)N(Cc3ccccc3)c3ccccc32)N1c1ccccc1 (stereo not given) | . | . | -14% | . | . | .
CNc1sc(C(=O)c2ccc(F)cc2)c(N)c1-c1nc2ccccc2s1 | -5% | ? | ? | -13% | 17% | ?
CC(C)C(=O)Nc1cccc(NC(=S)NC(=O)c2cccs2)c1 | 2.8µM* | 19% | -16% | . | 2.8µM* | ?
Oc1nc(Nc2ccc(F)cc2)sc1/C=C1\C=Nc2ccccc21 | 17% | -1% | ? | . | 14% | ?
CCCCCc1ccc(OCCOCCn2c[n+](C)c3ccccc32)c(CCCCC)c1 | -7% | 2% | -3% | -64% | -28% | 7.3µM*
CC(=O)c1ccc(NC(=O)Nc2ccc3c(c2)nc(C)n3C)cc1 | 3.2µM* | ? | 19µM* | ? | ? | ?
O=C(CNC(=O)C1CCCCC1)Nc1cc(Cl)cc(Cl)c1 | -9% | -4% | 2% | 22% | 1% | 6%
CCCCc1nnc(NC(=O)C=C(C)C)s1 | 3% | -2% | -2% | 14% | 0% | 17%
Cc1cccc(N2CCN(C(=O)c3sc4nc5n(c(=O)c4c3C)CCC5)CC2C)c1 (stereo not given) | . | . | -2% | . | . | .
COc1ccc(-c2csc(Nc3ccc(C)cn3)n2)cc1 | -4% | 2% | -5% | . | -5% | 4%
COc1ccc2c(Cl)c(C(=O)N/N=C/c3cccnc3)sc2c1 | -1% | -3% | ? | . | -1% | -14%
